Mtb MenB inh – inhibitors of Mycobacterium tuberculosis MenB enzyme. P9WNP5. MenB enzyme assay, absorbance read-out. inhibition, % (concentration not given with the values). 100,000 compounds, 0.43% hits. AID 540299; in the data active = inhibition above about 21%, passing the limit was not always enough
Mtb MbtI inh – blocks the Mycobacterium tuberculosis siderophore enzyme MbtI. P9WFX0. inhibition, % (no concentration beside the values). purified MbtI enzyme, fluorescence intensity read-out. 100,000 compounds, 0.89% hits; in the data active = inhibition mostly above about 56%, no sharp cut-off; inactive = mostly below about 77%
Polio RdRp inh – inhibitors of poliovirus RNA polymerase binding and polymerization; 150,000 compounds, 0.66% hits; poliovirus polymerase elongation, fluorescence polarization; stronger effect = lower value; AID 588519; P03300; % elongation, % (compound at 16.7 µg/mL); in the data active = % elongation below about 90%
Target sequence (P03300 1749-2209 limits assumed): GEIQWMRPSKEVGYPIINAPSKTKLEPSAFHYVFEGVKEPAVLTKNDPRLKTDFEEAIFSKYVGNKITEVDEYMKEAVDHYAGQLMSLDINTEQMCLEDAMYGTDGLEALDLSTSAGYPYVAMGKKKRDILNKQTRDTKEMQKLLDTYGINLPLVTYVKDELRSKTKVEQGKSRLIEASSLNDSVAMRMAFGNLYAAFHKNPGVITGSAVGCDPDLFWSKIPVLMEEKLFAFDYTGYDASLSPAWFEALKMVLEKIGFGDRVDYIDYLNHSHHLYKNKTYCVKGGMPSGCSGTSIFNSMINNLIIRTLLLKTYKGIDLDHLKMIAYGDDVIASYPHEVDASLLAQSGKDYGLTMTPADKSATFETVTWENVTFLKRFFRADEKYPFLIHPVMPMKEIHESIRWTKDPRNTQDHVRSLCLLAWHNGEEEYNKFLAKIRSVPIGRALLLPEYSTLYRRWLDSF
AID504770 – E. coli YBA685 growth inhibition, screen for V. cholerae RctB inhibitors; E. coli YBA685 rctB-dependent plasmid, OD600 growth, 3 h; stronger effect = lower value; 130,000 compounds, 0.27% hits; z-score (test concentration not listed); AID 504770; in the data active = z-score below about -2, passing the limit was not always enough
Numbers stand for hits. This is a sample that favours compounds with a hit; in the whole collection about 1.4% have one here.

For Cc1ccc(NC(=O)C2CC(=O)N=C(N)S2)cc1C (stereo unspecified) the results were Mtb MbtI inh inactive, Polio RdRp inh inactive and AID504770 inactive.
CC(C)(C)N1CSC(=S)N(Cc2ccco2)C1 was read as Mtb MenB inh inactive, Mtb MbtI inh inactive, Polio RdRp inh inactive and AID504770 -7.9.
`CC(=O)Nc1ccccc1C(=O)N1CCCCC1` gave Mtb MenB inh inactive, Polio RdRp inh inactive and AID504770 inactive.
COC1=CC(=O)C(C)=CC1=O was read as AID504770 -3.1.
CCOC(=O)c1[nH]c(CN(C)Cc2nc3ccccc3c(=O)[nH]2)c(C(=O)OCC)c1C was read as Mtb MenB inh inactive, Mtb MbtI inh inactive, Polio RdRp inh inactive and AID504770 inactive.
`COc1ccc(C(=O)Nc2nc3c(s2)CCc2cc(OC)ccc2-3)cc1` gave Polio RdRp inh 80.
CC(C)(Oc1ccccc1OC(=O)c1ccccc1)C(=O)CBr was read as Mtb MbtI inh 62, Polio RdRp inh inactive and AID504770 inactive.
Screening NNC(=O)Cc1nn2c(C3CCCCC3)nnc2s1 returned Mtb MenB inh inactive, Mtb MbtI inh 70, Polio RdRp inh inactive and AID504770 inactive.
`CCOC1(O)C(=O)c2ccccc2C(=O)C1(O)OCC` (stereo unspecified) gave Mtb MbtI inh inactive and AID504770 inactive.
`O=c1c2ccccc2nnn1CSC(=S)N1CCCC1` gave Mtb MenB inh inactive, Mtb MbtI inh inactive, Polio RdRp inh inactive and AID504770 inactive.
O=C1CSCC(=O)N1c1ccc2c(c1)OCO2 was read as AID504770 inactive.
COc1ccc(N2C(=O)Cc3ccccc3C2=O)cc1 was read as AID504770 inactive.
For Cc1[nH]c2ccccc2c(=O)c1CO the results were Mtb MenB inh inactive, Mtb MbtI inh inactive, Polio RdRp inh inactive and AID504770 inactive.
`Nc1nonc1C(=O)N1CCCC1` gave Mtb MenB inh 46, Mtb MbtI inh inactive, Polio RdRp inh inactive and AID504770 inactive.
`C=CCN1CCN(Cc2nnnn2Cc2ccc(OC)cc2)CC1` gave Mtb MenB inh 42, Mtb MbtI inh inactive, Polio RdRp inh inactive and AID504770 inactive.
Screening Nc1nc(NC(=O)CCC(=O)O)nn1-c1ccccc1 returned Mtb MenB inh 30.3, Mtb MbtI inh inactive, Polio RdRp inh inactive and AID504770 inactive.
For S=c1nc2c(n[nH]1)c1ccccc1n2Cc1ccccc1 the results were Mtb MenB inh inactive, Polio RdRp inh 73 and AID504770 inactive.
For Cc1noc(C)c1CSc1ccccc1C(=O)OC(C)C(=O)N1CCOCC1 (stereo unspecified) the results were Mtb MenB inh inactive, Mtb MbtI inh inactive, Polio RdRp inh inactive and AID504770 inactive.
For O=C(O)c1ccccc1C1NC(C(=O)O)CS1 (stereo unspecified) the results were AID504770 inactive.
`C=CCn1c(=O)/c(=C/c2ccc3c(c2)OCO3)s/c1=C(/C#N)C(N)=O` gave Mtb MenB inh inactive, Mtb MbtI inh inactive, Polio RdRp inh inactive and AID504770 inactive.
Screening O=[n+]1c(CO)c(CO)n([O-])c2ccccc21 returned Mtb MenB inh inactive, Mtb MbtI inh inactive, Polio RdRp inh inactive and AID504770 -8.7.
Screening O=C(NCc1ccccn1)c1ccccc1 returned Mtb MenB inh inactive, Mtb MbtI inh inactive, Polio RdRp inh inactive and AID504770 inactive.
Oc1c(C(c2ccc(F)cc2)N2CCCC2)ccc2cccnc12 (stereo unspecified) was read as AID504770 inactive.
For Oc1c(Cl)cc(Cl)c2cccnc12 the results were Mtb MenB inh inactive, Mtb MbtI inh inactive, Polio RdRp inh inactive and AID504770 inactive.
`CCC(C)n1c(=O)[nH][nH]c1=S` (stereo unspecified) gave Mtb MenB inh inactive, Mtb MbtI inh 51, Polio RdRp inh inactive and AID504770 inactive.
Screening Cc1sc2cc(-[n+]3ccc(O)cc3)ccc2[n+]1-c1ccccc1 returned Mtb MbtI inh 94.8, Polio RdRp inh inactive and AID504770 inactive.
For COc1cccc(C2=NS(=O)(=O)N(C)C(C(=O)Nc3cccc(O)c3)=C2)c1 the results were Polio RdRp inh -16.
CC(=NCc1cccnc1)c1c(C)[nH]n(-c2nc3ccccc3s2)c1=O was read as Mtb MenB inh 34, Mtb MbtI inh inactive, Polio RdRp inh inactive and AID504770 inactive.
For O=C(c1ccccc1O)N1CCOCC1 the results were Mtb MenB inh inactive, Polio RdRp inh inactive and AID504770 inactive.
